Test [1] in a line: Primary qHTS for inhibitors of nuclear receptor binding SET domain protein 2 (NSD2) in an isogenic RCH-ACV NSD2 p.E1099K mutant (9B) (AID 1645876). For activity change, negative = viability loss: % is set by controls: 0 for no effect and ±100 for the full control effect. Note: nearly all actives have a fitted effect of over 70% in size. Note: potency is the fitted concentration of half-maximal effect. For orientation: In qHTS, concentration-response curves come from the screen itself.
Test [2] is described as follows: Primary qHTS for inhibitors of nuclear receptor binding SET domain protein 2 (NSD2) in an RCH-ACV wild type WT cells (2C) (AID 1645877). For activity change, negative = cell killing: % is set by controls: 0 for no effect and ±100 for the full control effect. Note: nearly all actives have a fitted effect of over 70% in size. Note: potency is the fitted concentration of half-maximal effect.
Test [3] deals with Catechol O-methyltransferase (Homo sapiens) (UniProt P21964). As to the kind of experiment: Confirmatory Screen for Target Class Profiling of Small Molecule Inhibitors of Methyltransferases (AID 1745852). As to conditions: MTase-Glo luminescence, SAH detection, recombinant enzyme; measured here: COMT max response; stronger effect = lower value.
Catechol O-methyltransferase (Homo sapiens), sequence (P21964 whole entry, looked up): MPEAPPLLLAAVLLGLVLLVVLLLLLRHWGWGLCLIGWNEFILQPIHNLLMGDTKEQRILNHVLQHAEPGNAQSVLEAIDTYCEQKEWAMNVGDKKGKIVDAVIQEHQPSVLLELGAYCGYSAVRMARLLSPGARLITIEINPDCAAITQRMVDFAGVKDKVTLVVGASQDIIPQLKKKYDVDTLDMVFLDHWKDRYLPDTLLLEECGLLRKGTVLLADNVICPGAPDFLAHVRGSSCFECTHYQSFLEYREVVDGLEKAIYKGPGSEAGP

Results filed as inconclusive are left out. Active and inactive are the calls of the source. Calls come from the whole dose curve; as a rule, active = well fitted curve in the direction sought with a large enough effect; inconclusive = small, poorly fitted or top-dose-only effect, or another doubt; inactive = no such curve, though single readings can be large; an effect the other way counts as inactive or inconclusive. Where a SMILES comes first, the peptide text is derived from it. The star is where a group is joined. AFC = O=c1cc(C(F)(F)F)c2ccc(N*)cc2o1

The values below come from PubChem BioAssay (NCATS).

For the compound `CC1(C)CC[C@]2(CO[C@@H]3O[C@H](CO)[C@@H](O)[C@H](O)[C@H]3O)[C@@H](O)C[C@]3(C)C(=CCC4[C@@]5(C)CC[C@H](O[C@@H]6O[C@H](CO[C@@H]7O[C@H](CO[C@@H]8OC[C@@H](O)[C@H](O)[C@H]8O)[C@@H](O)[C@H](O)[C@H]7O)[C@@H](O)[C@H](O)[C@H]6O)C(C)(C)C5CC[C@]43C)[C@@H]2C1` (stereo partly drawn), the activity change, negative = viability loss in test [1] was -11.3% [at 9.23 µM] (inactive). Besides, the activity change, negative = cell killing in test [2] is -16% [at 9.23 µM] (inactive).

As for `CC1=C(C(=O)O)/C(=C/CO[C@@H]2O[C@H](COC(=O)/C=C/c3ccc(O)cc3)[C@@H](O)[C@H](O)[C@H]2O)C(O)C1` (stereo partly drawn), the Potency entry in test [1] and in test [2] was “inactive” in each case.

With `COc1ccc(/C=C/C(=O)O[C@H]2[C@H](O[C@H]3[C@@H]4C=CO[C@@H](O[C@@H]5O[C@H](CO)[C@@H](O)[C@H](O)[C@H]5O)[C@@H]4[C@@]4(CO)O[C@@H]34)O[C@@H](C)[C@H](O)[C@H]2OC(C)=O)cc1`, the Potency entry in test [1] and in test [2] was “inactive” throughout.

Regarding `CC(=O)O[C@@H]1[C@@H](CO)O[C@@](CO)(O[C@H]2O[C@H](COC(=O)/C=C/c3ccccc3)[C@@H](O)[C@H](O)[C@H]2O)[C@H]1O`, the Potency entry in test [1] and in test [2] was “inactive” throughout.

As for `CC1(C)CC[C@]2(C(=O)O[C@@H]3O[C@H](CO)[C@@H](O)[C@H](O)[C@H]3O)CC[C@]3(C)C(=CCC4[C@@]5(C)C[C@@H](O)[C@H](O)C(C)(C)C5[C@H](O)C[C@]43C)[C@@H]2[C@@H]1O` (stereo partly drawn), the Potency result in test [1] and in test [2] was “inactive” each time.

As for `COc1cc(O)cc(C)c1C(=O)OC1C(CO)OC(OC2C(O)C(O)C(O)C(O)C2O)C(O)C1O` (stereo not drawn), the Potency result in test [1] and in test [2] was “inactive” in each case.

Turning to `COc1ccc(C2(O)c3ccccc3NC(=O)C2O)cc1` (stereo not drawn), the Potency entry in test [1] and in test [2] was “inactive” each time.

Regarding `Cc1c2cc(c(C(=O)O)c1C)OC1OC(C(O)C(O)C1O)C(O)C(O)C1OC(O2)C(O)C(O)C1O` (stereo not drawn), the Potency entry in test [1] and in test [2] was “inactive” in each case.

For the compound `Nc1nc2c(ncn2[C@@H]2O[C@H](CO)[C@@H](O)[C@H]2O)c(=O)[nH]1`, the Potency entry in test [1] and in test [2] was “inactive” each time.

In the case of `CC12CCC3c4ccc(OC5OC(C(=O)O)C(O)C(O)C5O)cc4CCC3C1CCC2O` (stereo not drawn), the Potency result in test [1] and in test [2] was “inactive” in each case.

As to `NCc1c[nH]c(=S)n1[C@@H]1CCc2c(F)cc(F)cc2C1`, the Potency entry in test [1] and in test [2] was “inactive” throughout.

Consider `CC1(O)CCCC2(C)C1CCC13CC(CO)C(CCC12)C3` (stereo not drawn), for which the Potency result in test [1] and in test [2] was “inactive” each time.

Turning to `O=C1OCC(c2ccccc2)=C1Cc1ccccc1`, the Potency entry in test [1] and in test [2] was “inactive” in each case.

On to `COc1c2c(c(CO)c3c1C(=O)OC3)OC1(C)CCC3(O)C(C)(C)OC(=O)CCC3(C)C1C2` (stereo not drawn), for which the Potency entry in test [1] and in test [2] was “inactive” throughout.

Take `COc1cc(C2c3cc4c(c(O)c3CC(CO)C2C(=O)O)OCO4)cc(OC)c1O` (stereo not drawn): the Potency is 2520 nM (active) in test [1] and 2000 nM (active) in test [2].

With `C=C[C@@](C)(O)CC/C=C(\C)C(=O)O[C@@H]1[C@@H]2O[C@]2(C)[C@H]2[C@H](O[C@@H]3O[C@H](CO)[C@@H](O)[C@H](O)[C@H]3O)OC=C[C@@]12O`, the Potency entry in test [1] and in test [2] was “inactive” in each case.

With `Cc1ccccc1C#Cc1ccc(CCC(=O)O)cc1`, the Potency entry in test [1] and in test [2] was “inactive” in each case.

As to `C=C1C(=O)O[C@@H]2[C@H]1CCC(C)=C1CCC(=O)O[C@]12C`, the Potency in test [1] is 9160 nM (active); in test [2], 4090 nM (active).

`COc1cc(Br)c(Nc2nc(-c3c(C)nc4ncccn34)cs2)c(Br)c1`: the figures for the Potency in test [1] and in test [2] were 1450 nM (active) and 2050 nM (active), respectively.

For the compound `CC[C@@H](O)C[C@@H]1C(C)=C[C@@H]2CCCC[C@@H]2[C@@]1(C)C(=O)O`, the Potency result in test [1] and in test [2] was “inactive” in each case.

Take `COC(=O)C[C@H]1C(C)(C)[C@H](OC(=O)C(C)C)[C@@]2(O)C(=O)[C@]1(C)C1CC[C@]3(C)C(CC(=O)O[C@H]3c3ccoc3)[C@]13O[C@@H]32` (stereo partly drawn): the Potency entry in test [1] and in test [2] was “inactive” in each case.

As to `COc1cc2c(cc1OC)CC(=O)N(CCCNC[C@H]1Cc3cc(OC)c(OC)cc31)CC2`, the Potency result in test [1] and in test [2] was “inactive” in each case.

With `CC(C)=CCC[C@](C)(O)[C@H]1CC[C@]2(C)[C@@H]1[C@H](O)CC1[C@@]3(C)CC[C@H](O)C(C)(C)C3[C@@H](O[C@@H]3O[C@H](CO)[C@@H](O)[C@H](O)[C@H]3O[C@@H]3OC[C@@H](O)[C@H](O)[C@H]3O)C[C@]12C` (stereo partly drawn), the Potency entry in test [1] and in test [2] was “inactive” each time.

Regarding `C=C1C(=O)O[C@H](CCC)[C@H]1C(=O)O`, the Potency result in test [1] and in test [2] was “inactive” in each case.

Regarding `CC(=O)N[C@@H](Cc1c[nH]c2ccccc12)C(=O)N[C@@H](CCC(=O)O)C(=O)N[C@@H](Cc1cnc[nH]1)C(=O)N[C@@H](CC(=O)O)C(=O)Nc1ccc2c(C(F)(F)F)cc(=O)oc2c1` (Ac-WEHD-{AFC}), the Potency entry in test [1] and in test [2] was “inactive” throughout.

For the compound `CC[C@H](C)[C@H](NC(=O)[C@H]([C@@H](C)CC)N(C)C(C)=O)C(=O)N[C@H](C(=O)N[C@@H](CC(C)C)C(=O)[C@@]1(C)CO1)[C@@H](C)O`, the results for the Potency in test [1] and in test [2] were 12.9 nM (active) and 7.3 nM (active), respectively.

With `C=C[C@H]1[C@H](O[C@@H]2O[C@H](CO)[C@@H](O)[C@H](O)[C@H]2O)OC=C(C(=O)OC)[C@H]1CCOC(=O)c1cc(O)c(O)c(O)c1`, the Potency entry in test [1] and in test [2] was “inactive” in each case. The activity in test [3] is -67.5%.

Turning to `C=C1C(=O)OC2C1CCC(=C)C1CC(OC(C)=O)C(=C)C12` (stereo not drawn), the Potency in test [1] is 10300 nM (active); in test [2], 3250 nM (active). In test [3], the activity was -65.1%.
